ID4 SMM – ID4 (human) binding | AID 624137 | small molecule microarray, Flag-ID4 binding, fluorescence F/B | calls only | 1.2% of 31,000 active | P47928; call rule not given here;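 also: a binder raises fluorescence above local background on the spot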
Target sequence (P47928 whole entry, looked up): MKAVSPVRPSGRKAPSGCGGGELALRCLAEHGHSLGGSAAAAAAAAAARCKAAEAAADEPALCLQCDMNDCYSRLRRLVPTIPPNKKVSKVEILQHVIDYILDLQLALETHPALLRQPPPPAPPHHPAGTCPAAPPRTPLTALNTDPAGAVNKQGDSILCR
p53 PUMA act – re-activators of the mutant p53 pathway | AID 624151 | SW480 PUMA-promoter luciferase, p53 mutant reactivation | activation, % at 9.98 µM | 1.5% of 28,000 active; in the data active = activation above about 52%; inconclusive = no clear call, values can overlap the other calls
* marks the source's active call; other numbers are inactive results; i = inactive; ? = inconclusive; . = not tested or not shown; + = active, no number. Only some compounds are listed: those with a hit (about 2.3% of all), similar ones and a draw of the others.

SMILES | ID4 SMM | p53 PUMA act
CNC[C@@H]1Oc2c(NC(=O)c3cnccn3)cccc2C(=O)N([C@@H](C)CO)C[C@@H]1C | + | 6
O=C(O)C1CCCCC1C(=O)Nc1ccc(C(=O)N2CCCCC2)c(Cl)c1 (centres undefined) | i | -1
COc1ccc(S(=O)(=O)N(C)CC(=O)Nc2ccccc2F)cc1C | i | 18
Cc1nn(C)c(C)c1CN1CCN(C(=S)Nc2ccc(S(N)(=O)=O)cc2)CC1 | i | -11
COC(=O)c1c(NC(=S)NCc2cc(C)n(C)n2)sc2c1CCCCCC2 | i | 9
COc1cccc(OCc2nc(-c3ccccc3)no2)c1 | i | 112*
C[C@@H]1CCCCO[C@@H](CN(C)S(=O)(=O)c2cccs2)[C@@H](C)CN([C@H](C)CO)C(=O)c2cc(NS(C)(=O)=O)ccc2O1 | i | 6
Cc1ccc(NC(=O)COc2ccc(Cl)cc2C)c([N+](=O)[O-])c1 | i | 64*
COC(=O)C1=C(C)NC(=S)NC1c1cccc(OC)c1OCc1ccccc1 (centres undefined) | i | -11
O=C(CCN1C(=O)c2ccccc2C1=O)Oc1c(-c2ccccc2)oc2ccccc2c1=O | i | 54*
Cc1c(C(=O)Nc2nnc(SCc3ccccc3F)s2)oc2ccccc12 | i | 24
CNC[C@H]1Oc2ccc(NS(C)(=O)=O)cc2CC(=O)N([C@H](C)CO)C[C@H]1C | i | -7
Cc1cc(C)nc(Nc2n[nH]c(COc3ccccc3)n2)n1 | i | ?
COc1ccc2c(C)nc(Nc3nc(C)cc(=O)[nH]3)nc2c1 | i | 73*
CCOC(=O)c1c(NC(=S)NCc2cc(C)n(C)n2)sc2c1CCCC2 | i | -2
Cc1[nH]c2ccccc2c1C(=O)CSc1nnc2ccccn12 | i | 95*
Cc1nnc(SCC(=O)c2c(C)[nH]c3ccccc23)s1 | i | 49
CCc1ccccc1OCC(=O)Nc1sc2c(c1C(N)=O)CCCC2 | i | 15
COc1ccccc1NC(=O)c1c(NC(=O)c2ccco2)sc(C)c1C | i | 76*
Cc1cc(NC(=O)c2cc3nc(-c4cccs4)cc(C(F)(F)Cl)n3n2)n(-c2ccccc2)n1 | i | -46
O=C(NCC(O)CO)[C@@]1(CCS(=O)(=O)c2ccccc2)N=C(c2ccc(OCCCO)cc2)O[C@H]1c1ccccc1 (some centres undefined) | i | .
COC(=O)c1ccccc1NC(=O)CN1CCN(C)CC1 | i | 4
Cn1c(SCC(=O)Nc2cccc(F)c2)nnc1-c1cc2ccccc2o1 | i | -10
OC(COc1ccccc1Cl)Cn1nnc2ccccc21 (centres undefined) | i | 66*
COCCNC(=O)COc1ccc(OCCNC[C@@H](O)COc2ccccc2)cc1 | i | -13
SMILES | ID4 SMM | p53 PUMA act
CC(=O)c1cccc(NC(=O)CNS(=O)(=O)c2ccc(Br)cc2)c1 | i | 19
COc1cc(O[C@@H]2O[C@H](CO)[C@@H](O)[C@H](O)[C@H]2O)cc2occ(-c3ccc(O)cc3)c(=O)c12 | i | 17
COc1cccc2c1NC1CC(C)CCC1C2(C)C (centres undefined) | i | -2
Cc1cc(OCC(=O)Nc2ccccc2N2CCN(C)CC2)cc(C)c1Cl | i | 0
COC(=O)c1ccc(COc2ccc3c(C)cc(=O)oc3c2)o1 | i | 63*
C[C@H]1CN([C@@H](C)CO)C(=O)c2cc(/C=C/c3ccccc3)cnc2O[C@H]1CN(C)C(=O)Nc1ccccc1F | . | -1
C[C@H](CO)N1C[C@H](C)[C@@H](CN(C)C(=O)c2ccncc2)Oc2cc(C3=CCCC3)ccc2S1(=O)=O | + | 10
C[C@@H]1CN([C@@H](C)CO)S(=O)(=O)c2ccc(/C=C/c3ccccc3)cc2O[C@H]1CN(C)Cc1ccc(C(=O)O)cc1 | + | -5
CC(=O)N[C@H]1[C@H](O[C@H]2CC[C@@]3(C)C(CC[C@]4(C)C3CC=C3[C@@H]5CC(C)(C)CC[C@]5(C(=O)OC5OCC(O)C(O)C5O)C(O)C[C@]34C)C2(C)C)O[C@H](COC2OCC(O)C(OC3OCC(O)C(O)C3O)C2O)[C@@H](O[C@@H]2O[C@@H](C)[C@H](O)[C@@H](O)[C@H]2O[C@@H]2O[C@@H](C)[C@H](O)[C@@H](O)[C@H]2O)[C@@H]1O (some centres undefined) | i | 10
COC(=O)Cn1c(=O)n(Cc2ccco2)c(=O)c2c3c(sc21)CCCC3 | i | -9
COc1cccc(C(=O)Nc2ccc(NC(=O)C3CC=CCC3C(=O)O)cc2)c1 (centres undefined) | i | 7
COc1ccc(C(=O)Nc2sc3c(c2C(=O)NC2CCS(=O)(=O)C2)CCCC3)cc1OC (centres undefined) | i | -5
Cc1noc(C)c1S(=O)(=O)N(C)C[C@H]1Oc2ccc(NC(=O)CCCN(C)C)cc2C(=O)N([C@H](C)CO)C[C@@H]1C | + | 5
O=C(O)CC(c1ccc(F)cc1)c1ccco1 (centres undefined) | i | -15
C[C@@H]1O[C@@H](O[C@H]2[C@@H](O)[C@@H](C)O[C@@H](O[C@H]3[C@H](O)[C@@H](O)[C@H](O[C@H]4CC[C@@]5(C)C(CC[C@]6(C)C5C=CC5=C7CC(C)(C)CC[C@]7(CO)CC[C@]56C)[C@]4(C)CO)O[C@@H]3CO)[C@@H]2O[C@@H]2O[C@H](CO)[C@@H](O)[C@H](O)[C@H]2O)[C@H](O)[C@H](O)[C@H]1O (some centres undefined) | i | 0
